Values joined by “and” are separate entries in the source; they are usually repeats but may differ in a detail not shown here. Equal entries are not always repeated. Inconclusive results are not listed. A call without a number means that no potency is given here. Values without a mark were called inactive. Active and inactive are the calls of the source. The call rests on the fitted dose curve; in most records, active means well fitted inhibition curve with a large enough effect; inconclusive means small, poorly fitted or top-dose-only effect; inactive means flat fitted curve, though single readings scatter.
Experiments:
HaCat [1] = assay: Cytotoxic Profiling of Annotated Libraries Using Quantitative High-Throughput Screening (AID 1296008); settings: Five cell lines viability, CellTiter-Glo ATP luminescence, 48-72 h; max response: stronger effect = lower value; further: potency means the concentration at half of the fitted maximal effect
Outline: (§1)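 Cytotoxicity was measured as CellTiter-Glo ATP luminescence, read after 10 min at room temperature. Compound treatment of the cells lasted 48 or 72 hr at 37 degrees Celsius in a qHTS format.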

KB-3-1 = assay: as above; settings: Five cell lines viability, CellTiter-Glo ATP luminescence, 48-72 h; max response: stronger effect = lower value
Outline: as §1

NIH3T3 = assay: as above; settings: Five cell lines viability, CellTiter-Glo ATP luminescence, 48-72 h; max response: stronger effect = lower value
Outline: as §1

CRL-7250 = normal cell line; assay: qHTS assay to identify novel small-molecules to repurpose for Merkel cell carcinoma treatment (AID 1296009); settings: MCC and control cell lines, CellTiter-Glo viability, 72 h; at 44.8 µM (top of the series) unless noted
Outline: (§2)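 Cell viability, measured as CellTiter-Glo luminescence, was normalized between DMSO and no-cell wells. The cells had been exposed to 8- or 11-point compound dilutions for 72 hr at 37 degree celsius.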

HACAT [2] = assay: as above; settings: MCC and control cell lines, CellTiter-Glo viability, 72 h; at 44.8 µM (top of the series) unless noted
Outline: as §2

MCC-13 = assay: as above; settings: MCC and control cell lines, CellTiter-Glo viability, 72 h; series mostly up to 46 µM
Outline: as §2

MCC-26 = assay: as above; settings: MCC and control cell lines, CellTiter-Glo viability, 72 h; series mostly up to 46 µM
Outline: as §2

MKL-1 = assay: as above; settings: MCC and control cell lines, CellTiter-Glo viability, 72 h; series mostly up to 46 µM
Outline: as §2

MKL-2 = assay: as above; settings: MCC and control cell lines, CellTiter-Glo viability, 72 h; series mostly up to 46 µM
Outline: as §2

HEK293T = assay: as above; settings: MCC and control cell lines, CellTiter-Glo viability, 72 h; at 44.8 µM (top of the series)
Outline: as §2
Further: nearly all actives have a fitted effect of over 60% in size.

`CN(C)CCc1c[nH]c2cccc(O)c12` was tested, and the outcome (HaCat [1]) was “inactive”, the max response (KB-3-1) was -8.17% and the max response (NIH3T3) was 2.31%. For the same molecule, the outcome (CRL-7250) was “inactive [at 92 µM]”, the outcome (HACAT [2]) was “inactive [at 92 µM]” and the Potency (MCC-13) was “inactive”. The Potency (MCC-26) was “inactive”, the Potency (MKL-1) was “inactive” and the Potency (MKL-2) was “inactive”.

With `NC(=O)OCCCc1ccccc1` the outcome (HaCat [1]) was “inactive”, the max response (KB-3-1) was -19.1% and the outcome (NIH3T3) was “inactive”. The outcome (CRL-7250) was “inactive”, the outcome (HACAT [2]) was “inactive” and the Potency (MCC-13) was “inactive”. For the same molecule, the Potency (MCC-26) was “inactive”, the Potency (MKL-1) was “inactive” and the Potency (MKL-2) was “inactive”.

`CN1CCc2cc(Cl)c(O)cc2[C@H]2c3ccccc3CC[C@@H]21` was tested, and the outcome (HaCat [1]) was “inactive”, the max response (KB-3-1) was 18% and the max response (NIH3T3) was -2.57%. For the same molecule, the outcome (HACAT [2]) was “inactive”, the Potency (MCC-13) was “inactive” and the Potency (MCC-26) was “inactive”. For the same molecule, the Potency (MKL-1) was “inactive” and the Potency (MKL-2) was “inactive”.

For `CN(C)C(=O)Oc1cc(OC(=O)N(C)C)cc(C(O)CNC(C)(C)C)c1` (centres undefined), the outcome (HaCat [1]) was “inactive”, the max response (KB-3-1) was -2.49% and the max response (NIH3T3) was -1.01%. The outcome (HACAT [2]) was “inactive”, the Potency (MCC-13) was “inactive” and the Potency (MCC-26) was “inactive”. For the same molecule, the Potency (MKL-1) was “inactive” and the Potency (MKL-2) was “inactive”.

In the case of `O=C(O)c1nn(Cc2ccc(Cl)cc2Cl)c2ccccc12`, the max response (HaCat [1]) is reported as -0.99%, the outcome (HaCat [1]) is reported as “inactive” and the max response (KB-3-1) is reported as 4.9% and -9.13%. For the same molecule, the max response (NIH3T3) was -6.41%, the outcome (NIH3T3) was “inactive” and the outcome (HACAT [2]) was “inactive”. The outcome (HEK293T) was “inactive”, the Potency (MCC-13) was “inactive” and the Potency (MCC-26) was “inactive”. The Potency (MKL-1) was “inactive” and the Potency (MKL-2) was “inactive”.

For `C[C@]12CC[C@H]3[C@@H](CCC4=CC(=O)CC[C@@H]43)[C@@H]1CC[C@@H]2O`, the outcome (HaCat [1]) was “inactive”, the Potency (KB-3-1) was 11.6 µM (active) and 20.6 µM (active) and the max response (NIH3T3) was -16.1%. The outcome (HACAT [2]) was “inactive”, the Potency (MCC-13) was “inactive” and the Potency (MCC-26) was “inactive”. For the same molecule, the Potency (MKL-1) was “inactive” and the Potency (MKL-2) was “inactive”.

With `CN1C[C@@H](NS(=O)(=O)N(C)C)C[C@@H]2c3cccc4c3c(cn4C)C[C@H]21` the outcome (HaCat [1]) was “inactive”, the max response (KB-3-1) was -6.93% and the max response (NIH3T3) was -4.54%. For the same molecule, the outcome (CRL-7250) was “inactive”, the outcome (HACAT [2]) was “inactive” and the Potency (MCC-13) was “inactive”. For the same molecule, the Potency (MCC-26) was “inactive”, the Potency (MKL-1) was “inactive” and the Potency (MKL-2) was “inactive”.

For `CCOC(=O)c1cncn1C(C)c1ccccc1` (centres undefined), the max response (HaCat [1]) was -5.29%, the outcome (HaCat [1]) was “inactive” and the max response (KB-3-1) was 0.49% and 0.484%. For the same molecule, the max response (NIH3T3) was 1.83% and -0.636%, the outcome (CRL-7250) was “inactive” and the outcome (HACAT [2]) was “inactive”. The outcome (HEK293T) was “inactive”, the Potency (MCC-13) was “inactive” and the Potency (MCC-26) was “inactive”. For the same molecule, the Potency (MKL-1) was “inactive” and the Potency (MKL-2) was “inactive”.

`CC(C)C(Br)C(=O)NC(N)=O` (centres undefined) was tested, and the max response (HaCat [1]) was -11.8%, the max response (KB-3-1) was -15.8% and the max response (NIH3T3) was -7.2%. The outcome (CRL-7250) was “inactive”, the Potency (MCC-13) was “inactive” and the Potency (MCC-26) was “inactive”. For the same molecule, the Potency (MKL-1) was “inactive” and the Potency (MKL-2) was “inactive”.

`COC(=O)C1=CCCN(C)C1` was tested, and the max response (HaCat [1]) was -4.46%, the outcome (HaCat [1]) was “inactive” and the max response (KB-3-1) was 6.89% and 12.1%. The outcome (NIH3T3) was “inactive”, the outcome (CRL-7250) was “inactive” and the outcome (HACAT [2]) was “inactive”. For the same molecule, the Potency (MCC-13) was “inactive”, the Potency (MCC-26) was “inactive” and the Potency (MKL-1) was “inactive”. The Potency (MKL-2) was “inactive”.

For `CC(C)=C[C@@H]1[C@@H](C(=O)OCc2coc(Cc3ccccc3)c2)C1(C)C`, the outcome (HaCat [1]) was “inactive”, the max response (KB-3-1) was 6.83% and the max response (NIH3T3) was -1.15%. The outcome (HACAT [2]) was “inactive”, the Potency (MCC-13) was “inactive” and the Potency (MCC-26) was “inactive”. The Potency (MKL-1) was “inactive” and the Potency (MKL-2) was “inactive”.

With `C[C@H]1CNCCc2ccc(Cl)cc21` the max response (HaCat [1]) was 2.82%, the max response (KB-3-1) was -14.3% and the outcome (NIH3T3) was “inactive”. For the same molecule, the outcome (CRL-7250) was “inactive”, the outcome (HEK293T) was “inactive” and the Potency (MCC-13) was “inactive”. For the same molecule, the Potency (MCC-26) was “inactive”, the Potency (MKL-1) was “inactive” and the Potency (MKL-2) was “inactive”.

For `Nc1ccc(N)cc1`, the outcome (HaCat [1]) was “inactive”, the max response (KB-3-1) was -3.68% and the max response (NIH3T3) was -12%. The outcome (HACAT [2]) was “inactive”, the Potency (MCC-13) was “inactive” and the Potency (MCC-26) was “inactive”. For the same molecule, the Potency (MKL-1) was “inactive” and the Potency (MKL-2) was “inactive”.

For `COP(=O)(OC)C(O)C(Cl)(Cl)Cl` (centres undefined), the outcome (HaCat [1]) was “inactive”, the max response (KB-3-1) was -12.2% and the outcome (NIH3T3) was “inactive”. For the same molecule, the outcome (HACAT [2]) was “inactive”, the outcome (HEK293T) was “inactive” and the Potency (MCC-13) was “inactive”. The Potency (MCC-26) was “inactive”, the Potency (MKL-1) was “inactive” and the Potency (MKL-2) was “inactive”.

In the case of `C[C@H]1C(=O)O[C@@H]2CCN3CC=C(COC(=O)[C@](C)(O)[C@]1(C)O)[C@H]23`, the outcome (HaCat [1]) is reported as “inactive”, the max response (KB-3-1) is reported as -11.3% and the max response (NIH3T3) is reported as -4.3%. The outcome (HACAT [2]) was “inactive”, the Potency (MCC-13) was “inactive” and the Potency (MCC-26) was “inactive”. The Potency (MKL-1) was “inactive” and the Potency (MKL-2) was “inactive”.

With `NCc1cccnc1` the outcome (HaCat [1]) was “inactive”, the max response (KB-3-1) was -3.91% and the max response (NIH3T3) was 3.43%. For the same molecule, the outcome (HACAT [2]) was “inactive”, the Potency (MCC-13) was “inactive” and the Potency (MCC-26) was “inactive”. The Potency (MKL-1) was “inactive” and the Potency (MKL-2) was “inactive”.

In the case of `ClC1=C(Cl)C2(Cl)C(CBr)CC1(Cl)C2(Cl)Cl` (centres undefined), the outcome (HaCat [1]) is reported as “inactive”, the max response (KB-3-1) is reported as -4.74% and the max response (NIH3T3) is reported as -4.41%. For the same molecule, the outcome (HACAT [2]) was “inactive”, the outcome (HEK293T) was “inactive” and the Potency (MCC-13) was “inactive”. For the same molecule, the Potency (MCC-26) was “inactive”, the Potency (MKL-1) was “inactive” and the Potency (MKL-2) was “inactive”.

For `CCOP(=S)(OCC)O/N=C(\C#N)c1ccccc1`, the outcome (HaCat [1]) was “inactive”, the max response (KB-3-1) was -0.0569% and the outcome (NIH3T3) was “inactive”. The outcome (HACAT [2]) was “inactive”, the outcome (HEK293T) was “inactive” and the Potency (MCC-13) was “inactive”. For the same molecule, the Potency (MCC-26) was “inactive”, the Potency (MKL-1) was “inactive” and the Potency (MKL-2) was “inactive”.

For `C=CCOC(Cn1ccnc1)c1ccc(Cl)cc1Cl` (centres undefined), the outcome (HaCat [1]) was “inactive”, the max response (KB-3-1) was 2.22% and the max response (NIH3T3) was -13%. The outcome (HACAT [2]) was “inactive”, the Potency (MCC-13) was “inactive” and the Potency (MCC-26) was “inactive”. The Potency (MKL-1) was “inactive”.

For `CCN(CC)Cc1nccn1-c1ccc([N+](=O)[O-])cc1C(=O)c1ccccc1Cl`, the outcome (HaCat [1]) was “inactive”, the max response (KB-3-1) was -4.42% and the max response (NIH3T3) was -7.47%. The outcome (HACAT [2]) was “inactive”, the Potency (MCC-13) was “inactive” and the Potency (MCC-26) was “inactive”. The Potency (MKL-1) was “inactive” and the Potency (MKL-2) was “inactive”.

Source: PubChem BioAssay (NCATS)
